# According to PMC4336329 (PLoS ONE, 2015):
# The whole screen tested about 310,000 compounds, of which about 14,000 (4.5%) showed an effect of 50% or more. The effect is printed as a negative number. This is one part of a sample in which strong results are shown more often than they occur.
# Molecular target: human ether-à-go-go-related gene (hERG) potassium channel (human, UniProt Q12809)
# Experiment: primary screen, population patch clamp on CHO cells stably expressing hERG; higher = less effect of the substance
# 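Also: peak tail current of the secondary pulse compared with the same well before compound.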
# Chain of human ether-à-go-go-related gene (hERG) potassium channel (Q12809 whole entry, looked up): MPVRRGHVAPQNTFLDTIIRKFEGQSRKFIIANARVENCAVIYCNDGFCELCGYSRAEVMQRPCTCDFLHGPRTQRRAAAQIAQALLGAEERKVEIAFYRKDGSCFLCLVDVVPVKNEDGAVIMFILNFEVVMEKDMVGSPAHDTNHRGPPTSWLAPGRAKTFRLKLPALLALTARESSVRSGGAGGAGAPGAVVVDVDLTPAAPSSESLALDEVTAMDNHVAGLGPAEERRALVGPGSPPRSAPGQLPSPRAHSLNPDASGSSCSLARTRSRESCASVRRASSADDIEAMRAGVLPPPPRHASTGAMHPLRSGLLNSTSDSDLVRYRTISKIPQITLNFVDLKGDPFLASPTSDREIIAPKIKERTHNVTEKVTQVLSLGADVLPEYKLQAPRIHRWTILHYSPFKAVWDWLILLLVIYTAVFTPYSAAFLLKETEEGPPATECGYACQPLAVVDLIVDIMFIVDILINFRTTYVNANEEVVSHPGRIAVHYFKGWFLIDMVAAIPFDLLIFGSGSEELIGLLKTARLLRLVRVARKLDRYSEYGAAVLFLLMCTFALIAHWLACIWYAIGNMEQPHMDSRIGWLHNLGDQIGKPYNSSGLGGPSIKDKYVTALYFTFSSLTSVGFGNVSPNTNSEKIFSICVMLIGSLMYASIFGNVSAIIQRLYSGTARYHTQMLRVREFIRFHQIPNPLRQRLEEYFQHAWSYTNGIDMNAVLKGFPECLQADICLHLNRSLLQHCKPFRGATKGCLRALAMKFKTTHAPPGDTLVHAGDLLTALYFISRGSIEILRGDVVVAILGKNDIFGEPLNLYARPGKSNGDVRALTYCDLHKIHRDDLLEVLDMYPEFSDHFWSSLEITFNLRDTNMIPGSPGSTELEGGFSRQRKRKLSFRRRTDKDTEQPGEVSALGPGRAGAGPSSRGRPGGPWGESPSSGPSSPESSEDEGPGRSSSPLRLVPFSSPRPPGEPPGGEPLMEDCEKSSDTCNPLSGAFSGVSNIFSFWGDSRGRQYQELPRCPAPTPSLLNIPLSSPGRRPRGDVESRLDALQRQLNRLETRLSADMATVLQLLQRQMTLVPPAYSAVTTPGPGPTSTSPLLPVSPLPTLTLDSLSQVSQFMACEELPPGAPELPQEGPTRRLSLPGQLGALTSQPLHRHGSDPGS
row,Structure (SMILES),"hERG current change (%, negative = inhibition) at 10uM [%]"
1,CNC(=S)Nc1cc(OC)c(NC(=O)c2ccco2)cc1OC,14.9
2,CC(=O)c1ccc(OCc2cc(C(=O)NC3CCCCC3)no2)cc1,5.17
3,CCc1ccc(CNCCc2ccccc2F)cc1,-67.7
4,CCOC(=O)c1c(NC(=O)C(C)N2CCN(S(=O)(=O)c3cccs3)CC2)sc2c1CCC(C)C2 (centres unmarked),6.72
5,Cc1ccc(OCC(=O)c2ccc(Cl)s2)c([N+](=O)[O-])n1,2.66
6,Cc1ccc(NC(=S)NCCc2c[nH]c3ccccc23)cc1,-1.12
7,Cc1ccc(NCc2nnc(SCC(=O)Nc3ccccc3)n2CC2CCCO2)c(C)c1 (centres unmarked),-0.0882
8,COCCN1CCC(CNCc2cn(-c3cc(C)ccc3C)nc2-c2ccccc2)C1 (centres unmarked),-18
9,CCN(CC)CCn1nc2c3c(cccc3c1=O)-c1ccccc1-2,-70.2
10,O=c1c2ccccc2c(-c2ccccc2)nn1-c1ccc(Cl)c(Cl)c1,13.3
11,CC(C)(O)C#Cc1ccc(C(=O)N2CCN(c3ccc([N+](=O)[O-])cc3)CC2)cc1,-70.4
12,O=[N+]([O-])c1cc(S(=O)(=O)Nc2cccc(C(F)(F)F)c2)ccc1-n1nnc2ccccc21,0.81
13,COc1cccc(NC(=O)CC2(CC(=O)O)CCCC2)c1,-39.8
14,O=C(c1ccc(N2C(=O)CCC2=O)cc1)N1CCOCC1,7.4
15,Cc1onc(-c2ccccc2Cl)c1C(=O)Nc1ccc(-c2cn3cccnc3n2)cc1,26
16,Clc1ccc(SCc2cn3ccccc3n2)cc1,-18.1
17,Cc1nc2ccccc2nc1N1CCOCC1,5.42
18,COc1ccc2oc(C(=O)c3ccccc3)c(N)c2c1,4.76
19,CSc1cccc(NC(=O)N2CCN(C)CC2)c1,-31.1
20,O=c1cc(CSc2nnc(-c3cccnc3)n2-c2ccccc2F)nc2sccn12,-4.15
21,CCc1n[nH]c(=S)n1/N=C/c1ccc(NC(C)=O)cc1,13
22,CCCN1C2CCCC1CC(NC(=O)c1ccccc1OC)C2 (centres unmarked),-3.42
23,O=[N+]([O-])c1ccc(C(O)C[n+]2ccccc2)cc1.[I-] (centres unmarked),12
24,CN(/N=C/c1ccncc1)c1cnc2ccccc2n1,19.3
25,CCN(CC)C(=O)c1ccc2c(c1[N+](=O)[O-])C(=O)c1ccccc1C2=O,6.69
26,CC(=O)N1CCN(c2cc(N3CCCC3)c(F)cc2[N+](=O)[O-])CC1,5.05
27,CC1(C)CC(=O)C=C(Nc2ccccc2O)C1,15.7

row,Structure (SMILES),"hERG current change (%, negative = inhibition) at 10uM [%]"
1,COC(=O)c1ccc(N2CCN(CC(=O)c3ccc(C)cc3)CC2)c([N+](=O)[O-])c1,-65
2,O=C(NCCN1CCN(c2cccc(Cl)c2)CC1)Nc1ccccc1,-35.1
3,CN(C(=O)COC(=O)CNS(=O)(=O)/C=C/c1ccccc1)C1CCS(=O)(=O)C1 (centres unmarked),23.3
4,O=S(=O)(c1cccc(C(F)(F)F)c1)N1CCC(c2nc3ccccc3[nH]2)CC1,0.277
5,NC(=O)c1cc([N+](=O)[O-])c(Cl)cc1NCc1cccnc1,-8.53
6,CN(CCOc1ccc(Br)cc1)CC(O)c1ccccc1.O=C(O)C(=O)O (centres unmarked),-63.1
7,COc1ccc(N2CCN(C(=O)c3ccc4c(c3)OCO4)CC2)cc1,-21.7
8,CCC1CCCCN1CCCNC(=O)CS(=O)Cc1nc(-c2ccc(OC)c(OC)c2)oc1C (centres unmarked),5.21
9,CC1CCN(CCCOc2ccc(Br)cc2Cl)CC1,-72.8
10,CCOc1ccc2nc(SCC(=O)c3ccc(O)cc3O)sc2c1,14.5
11,Cc1ccc(CSCc2ccc(C(=O)NCCCN3CCOCC3)o2)cc1,-51.8
12,Cc1ccccc1CNC(=O)C1CCN(c2nnc(N3CCCC3=O)s2)CC1,19.3
13,O=c1ccc(-c2ccc(S(=O)(=O)N3CCN(c4cccc(Cl)c4)CC3)o2)n[nH]1,10
14,Nc1nc(SCC(=O)NCCN2CCOCC2)nc2sc3c(c12)CCC3,-65.9
15,Cc1ccc(Nc2nc(-c3ccc(O)cc3O)cs2)nc1,11.1
16,Nc1nc(Nc2ccccc2)nc(NC2CCCCC2)c1[N+](=O)[O-],18.9
17,CN(C)c1ccc(/C=C2\C(=N)N3N=C(CC(=O)N4CCCC4)SC3=NC2=O)cc1Br,4.09
18,Cc1cc(Nc2ccccc2O)c2ccccc2n1.Cl,-18.6
19,Cc1ccc2c(c1)nnn2C1CCN(C(=O)NCc2ccccc2)CC1,-76.7
20,CCOc1cccc(NC(=O)CSc2nc(C)c3c(c2C#N)CCCC3)c1,0.331
21,CCN(Cc1ccncc1)Cc1cn[nH]c1-c1ccc(OC)cc1F,-3.13
22,COc1cc(Br)c(-c2sc(Nc3ccccc3)n[n+]2-c2ccc(F)cc2)cc1OC.[Cl-],-37.1
23,CCN(CC(=O)Nc1cc(Cl)ccc1C)C(=O)COc1cccc2c1OC(C)(C)C2,-4.2
24,O=S(=O)(c1cccc(C(F)(F)F)c1)N(CCCN1CCOCC1)Cc1cccs1,-74.9
25,FC(F)(F)c1ccccc1Nc1nccs1,-16.1
26,CC1(C)CC(C(CCN(Cc2ccccc2)C(=O)c2ccco2)c2ccc(F)cc2)CCO1 (centres unmarked),-10.4
